Measured values taken from PubChem BioAssay (Tox21).
Inconclusive results are not listed. Active and inactive are the calls of the source. Unless noted, the call rests on the fitted dose curve; in most records, active means well fitted curve in the direction sought with a large enough effect in the repeat runs; inconclusive means weak or mixed curves; inactive means no such curve, though single readings can be large; an effect the other way counts as inactive or inconclusive.

Legend:
[1] = qHTS assay to identify aromatase inhibitors - cell viability counter screen (AID 743084);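 further: cells stimulated with testosterone during compound exposure; nearly all actives have a fitted effect of over 55% in size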; further: potency means the concentration at half of the fitted maximal effect
[2] = biological target: Aryl hydrocarbon receptor (Homo sapiens) (UniProt P35869); experiment: qHTS assay to identify small molecule that activate the aryl hydrocarbon receptor (AhR) signaling pathway (AID 743085);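 further: HG2L7.5c1 human HepG2 liver cells with stably integrated DRE-driven firefly reporter; series mostly up to about 70 µM; nearly all actives have a fitted effect of over 15% in size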
Procedure, shortened: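 Luminescence (ONE-Glo) from a dioxin-responsive-element luciferase reporter in HG2L7.5c1 HepG2 cells after 24 hr compound exposure at 37C; viability measured by CellTiter-Fluor fluorescence beforehand.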

[3] = biological target: Peroxisome proliferator-activated receptor gamma (Homo sapiens) (UniProt P37231); experiment: qHTS assay to identify small molecule agonists of the peroxisome proliferator-activated receptor gamma (PPARg) signaling pathway (AID 743094; active means well fitted activation curve with a large enough effect in the signal ratio in the repeat runs, not every such curve was filed as active; the % refers to the signal ratio)
Procedure, shortened: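 Cell-based bla reporter, HEK293H background, PPARg-driven UAS. Pre-incubation 5 h, 37C, 5% CO2. Compound 17 h, 37C. Substrate 1 h RT; fluorescence.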

[4] = qHTS assay to identify small molecule antagonists of the peroxisome proliferator-activated receptor gamma (PPARg) signaling pathway - cell viability counter screen (AID 743194); further: nearly all actives have a fitted effect of over 55% in size; further: potency means the concentration at half of the fitted maximal effect
Procedure, shortened: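 PPARg-UAS-bla HEK293H cells were plated, rested 5 h at 37 C, then treated with compounds plus rosiglitazone (50 nM final) for 17 h at 37 C; viability was then read by CellTiter-Glo luminescence after 30 min at room temperature.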

[5] = qHTS assay for small molecule agonists of the antioxidant response element (ARE) signaling pathway - cell viability counter screen (AID 743203; calls by dose curve; further: nearly all actives have a fitted effect of over 55% in size)
Procedure, shortened: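 Measured in the same wells as the beta-lactamase ARE reporter, this read-out is CellTiter-Glo luminescence from HepG2 ARE-bla cells given compounds for 16 hrs.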

[6] = qHTS assay for small molecule activators of the heat shock response signaling pathway - cell viability counter screen (AID 743209); further: nearly all actives have a fitted effect of over 50% in size
Procedure, shortened: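 Same-well multiplex: after 2.5 h room-temperature incubation with LiveBLAzer B/G substrate and fluorescence reading, CellTiter-Glo reagent was added to HSE-bla HeLa cells that had received compound for 5 h at 37 C; luminescence read after 30 min.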

[7] = qHTS assay for small molecule activators of the heat shock response signaling pathway (AID 743210; active means well fitted activation curve with a large enough effect in the signal ratio in the repeat runs, with a control signal flat, not every such curve was filed as active; the % refers to the signal ratio; further: series mostly up to about 63 µM)
Procedure, shortened: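 Heat shock element–beta-lactamase HeLa reporter cells; qHTS with compounds for 5 h at 37 C; detection by FRET substrate fluorescence after 2.5 h at RT.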

[8] = biological target: Peroxisome proliferator-activated receptor delta (Homo sapiens) (UniProt Q03181); experiment: qHTS assay to identify small molecule agonists of the peroxisome proliferator-activated receptor delta (PPARd) signaling pathway (AID 743212; calls by dose curve)
Procedure, shortened: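 Beta-lactamase reporter read by fluorescence (LiveBLAzer B/G FRET, 2 h, room temperature). Test agents, in DMSO, incubated at 37 C with PPARd-bla HEK293H cells.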

[9] = biological target: Peroxisome proliferator-activated receptor delta (Homo sapiens) (UniProt Q03181); experiment: qHTS assay to identify small molecule antagonists of the peroxisome proliferator-activated receptor delta (PPARd) signaling pathway (AID 743215; active means well fitted inhibition curve with a large enough effect in the signal ratio in the repeat runs, not every such curve was filed as active; the % refers to the signal ratio;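 further: cells stimulated with agonist L165041 at 300 nM final during compound exposure; series mostly up to about 62 µM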)
Procedure, shortened: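 Fluorescence from cleaved LiveBLAzer B/G FRET substrate (2 h, room temperature) reports PPARd-driven beta-lactamase in HEK293H UAS-bla cells. Cells had been treated 17 h at 37 C with compound plus 300 nM final L165041.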

[10] = biological target: Bile acid receptor (Homo sapiens) (UniProt Q96RI1); experiment: qHTS assay to identify small molecule antagonists of the farnesoid-X-receptor (FXR) signaling pathway (AID 743217; active means well fitted inhibition curve with a large enough effect in the signal ratio in the repeat runs, not every such curve was filed as active; the % refers to the signal ratio; further: potency means the concentration at half of the fitted maximal effect)
Procedure, shortened: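 FRET fluorescence after 2 h room-temperature LiveBLAzer loading gives the readout. Prior step: FXR-bla HEK 293T cells, seeded and incubated 5 h, received test compounds plus 50 uM final CDCA for 16 h at 37 °C.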

[11] = biological target: Bile acid receptor (Homo sapiens) (UniProt Q96RI1); experiment: qHTS assay to identify small molecule agonists of the farnesoid-X-receptor (FXR) signaling pathway (AID 743220; active means well fitted activation curve with a large enough effect in the signal ratio in the repeat runs, not every such curve was filed as active; the % refers to the signal ratio)
Procedure, shortened: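 FXR-UAS-bla HEK 293T cells carrying a UAS-driven beta-lactamase reporter were plated for 5 h at 37C/5% CO2, then exposed to DMSO-dissolved Tox21 10K compounds for 16 h at 37C. A LiveBLAzer B/G FRET substrate was loaded for 2 h at room temperature before fluorescence reading.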

[12] = qHTS assay to identify small molecule antagonists of the farnesoid-X-receptor (FXR) signaling pathway - cell viability counter screen (AID 743221; active means well fitted cell-killing curve with a large enough effect in the repeat runs, not every such curve was filed as active; further: nearly all actives have a fitted effect of over 50% in size)
Procedure, shortened: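 Cytotoxicity counter screen run in the FXR-bla reporter wells: HEK 293T cells exposed to compound with 50 uM (final) chenodeoxycholic acid for 16 h, 37 C, then viability measured by CellTiter-Glo luminescence after 30 min, room temperature.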

[13] = biological target: Vitamin D3 receptor (Homo sapiens) (UniProt P11473); experiment: qHTS assay to identify small molecule agonists of the vitamin D receptor (VDR) signaling pathway (AID 743222; calls by dose curve)
Procedure, shortened: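 Following 4 h attachment at 37C, VDR-bla cells (2,000 per well) received DMSO-dissolved compounds or controls. After 16 h incubation, LiveBLAzer B/G FRET substrate was added and fluorescence read 2 h later at room temperature.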

[14] = qHTS assay to identify small molecule agonists of the peroxisome proliferator-activated receptor delta (PPARd) signaling pathway - cell viability counter screen (AID 743211); further: nearly all actives have a fitted effect of over 55% in size
Procedure, shortened: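 Viability was measured as CellTiter-Glo luminescence (30 min, room temperature) in the same wells as the beta-lactamase readout. GeneBLAzer PPARd UAS-bla HEK293H cells received compound after 5 h plating and were incubated 17 h at 37 C.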

[15] = qHTS assay to identify small molecule antagonists of the peroxisome proliferator-activated receptor delta (PPARd) signaling pathway - cell viability counter screen (AID 743213); further: nearly all actives have a fitted effect of over 50% in size
Procedure, shortened: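 HEK293H PPARd UAS-bla cells, 5 h pre-incubation, compound + L165041 300 nM final, 17 h 37 C; B/G FRET substrate 2 h RT; then CellTiter-Glo 30 min RT, luminescence.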

[16] = qHTS assay to identify small molecule agonists of the farnesoid-X-receptor (FXR) signaling pathway - cell viability counter screen (AID 743218); further: nearly all actives have a fitted effect of over 45% in size
Procedure, shortened: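 Readout: CellTiter-Glo luminescence, 30 min RT, multiplexed after the FXR-bla FRET reading. HEK 293T FXR-UAS-bla cells received compound 5 h post-plating and were incubated 16 h at 37 C.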

[17] = biological target: Vitamin D3 receptor (Homo sapiens) (UniProt P11473); experiment: qHTS assay to identify small molecule antagonists of the vitamin D receptor (VDR) signaling pathway (AID 743223; active means well fitted inhibition curve with a large enough effect in the signal ratio in the repeat runs, not every such curve was filed as active; the % refers to the signal ratio)
Procedure, shortened: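 Antagonist mode: compound added to VDR-bla cells alongside agonist 1alpha,25-dihydroxyvitamin D3 (3 nM final), incubation 16 h at 37C. Read-out is LiveBLAzer FRET fluorescence, 2 h at room temperature.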

[18] = qHTS assay to identify small molecule that activate the aryl hydrocarbon receptor (AhR) signaling pathway - cell viability counter screen (AID 743086);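 further: HepG2 liver cells carrying the AhR DRE luciferase reporter; series mostly up to about 70 µM; nearly all actives have a fitted effect of over 45% in size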
Procedure, shortened: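 HepG2-AhR-luc (HG2L7.5c1) cells, 4000/well, were preincubated 5 h at 37C, exposed to compound in qHTS format for 24 hr at 37C, then given CellTiter-Fluor for 30 min; viability was read as fluorescence in the reporter wells.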

[19] = qHTS assay for small molecule agonists of the antioxidant response element (ARE) signaling pathway (AID 743202; active means well fitted activation curve with a large enough effect in the signal ratio in the repeat runs, not every such curve was filed as active; the % refers to the signal ratio; further: potency means the concentration at half of the fitted maximal effect)
Procedure, shortened: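 Following a 16 h, 37 C exposure of reporter HepG2 cells (ARE-driven beta-lactamase, 2,000 cells/well) to compounds, FRET substrate was applied for 2 h at room temperature and fluorescence intensity recorded.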

[20] = biological target: Peroxisome proliferator-activated receptor gamma (Homo sapiens) (UniProt P37231); experiment: qHTS assay to identify small molecule antagonists of the peroxisome proliferator-activated receptor gamma (PPARg) signaling pathway (AID 743191; calls by dose curve; further: series mostly up to about 63 µM; nearly all actives have a fitted effect of over 30% in size)
Procedure, shortened: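 GeneBLAzer PPARg UAS-bla HEK293H cells carrying a UAS-driven beta-lactamase reporter were plated at 3000 cells/well, preincubated 5 h at 37C, then given compound for 17 h at 37C; LiveBLAzer B/G FRET substrate was read after 1 h at room temperature.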

Measured: Potency

Chain of Bile acid receptor (Homo sapiens) (Q96RI1 whole entry, looked up): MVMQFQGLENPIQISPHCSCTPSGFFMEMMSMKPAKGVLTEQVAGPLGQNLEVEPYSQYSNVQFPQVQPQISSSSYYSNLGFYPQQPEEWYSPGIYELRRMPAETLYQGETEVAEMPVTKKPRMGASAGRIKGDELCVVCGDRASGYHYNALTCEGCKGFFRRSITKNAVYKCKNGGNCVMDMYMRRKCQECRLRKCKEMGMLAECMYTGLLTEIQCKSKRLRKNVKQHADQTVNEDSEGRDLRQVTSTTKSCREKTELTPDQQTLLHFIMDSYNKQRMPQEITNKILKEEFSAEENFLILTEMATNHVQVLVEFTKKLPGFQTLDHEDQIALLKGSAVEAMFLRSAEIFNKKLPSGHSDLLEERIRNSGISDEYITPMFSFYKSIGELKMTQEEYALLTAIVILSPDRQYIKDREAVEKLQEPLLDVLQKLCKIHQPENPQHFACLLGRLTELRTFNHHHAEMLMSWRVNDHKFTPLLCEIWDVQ
Chain of Peroxisome proliferator-activated receptor gamma (Homo sapiens) (P37231 whole entry, looked up): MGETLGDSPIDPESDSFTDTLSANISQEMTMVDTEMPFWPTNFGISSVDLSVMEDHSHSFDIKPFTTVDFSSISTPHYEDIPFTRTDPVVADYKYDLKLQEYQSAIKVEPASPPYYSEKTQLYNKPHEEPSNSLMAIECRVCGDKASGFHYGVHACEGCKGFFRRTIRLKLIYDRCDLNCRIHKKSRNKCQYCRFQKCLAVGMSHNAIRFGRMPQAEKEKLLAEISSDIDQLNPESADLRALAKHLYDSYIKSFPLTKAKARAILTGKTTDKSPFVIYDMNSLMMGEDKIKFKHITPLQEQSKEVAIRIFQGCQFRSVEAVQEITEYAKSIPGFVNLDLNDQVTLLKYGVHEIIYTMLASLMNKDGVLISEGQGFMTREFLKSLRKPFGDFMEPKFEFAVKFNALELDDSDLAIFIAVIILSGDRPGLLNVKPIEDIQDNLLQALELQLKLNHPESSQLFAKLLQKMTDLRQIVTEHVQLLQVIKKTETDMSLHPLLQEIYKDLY
Chain of Peroxisome proliferator-activated receptor delta (Homo sapiens) (Q03181 whole entry, looked up): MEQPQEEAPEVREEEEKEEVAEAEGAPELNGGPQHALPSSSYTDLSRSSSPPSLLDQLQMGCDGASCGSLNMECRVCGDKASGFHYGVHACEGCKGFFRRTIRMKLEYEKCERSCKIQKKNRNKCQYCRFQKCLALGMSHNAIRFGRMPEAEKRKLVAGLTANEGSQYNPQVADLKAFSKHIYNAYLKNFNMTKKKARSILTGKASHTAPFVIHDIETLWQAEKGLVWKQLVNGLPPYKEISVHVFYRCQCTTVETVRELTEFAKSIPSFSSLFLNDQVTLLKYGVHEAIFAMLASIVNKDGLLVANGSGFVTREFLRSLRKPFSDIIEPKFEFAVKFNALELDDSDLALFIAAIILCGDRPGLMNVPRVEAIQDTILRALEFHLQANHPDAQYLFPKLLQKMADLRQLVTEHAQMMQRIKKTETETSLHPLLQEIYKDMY
Chain of Aryl hydrocarbon receptor (Homo sapiens) (P35869 whole entry, looked up): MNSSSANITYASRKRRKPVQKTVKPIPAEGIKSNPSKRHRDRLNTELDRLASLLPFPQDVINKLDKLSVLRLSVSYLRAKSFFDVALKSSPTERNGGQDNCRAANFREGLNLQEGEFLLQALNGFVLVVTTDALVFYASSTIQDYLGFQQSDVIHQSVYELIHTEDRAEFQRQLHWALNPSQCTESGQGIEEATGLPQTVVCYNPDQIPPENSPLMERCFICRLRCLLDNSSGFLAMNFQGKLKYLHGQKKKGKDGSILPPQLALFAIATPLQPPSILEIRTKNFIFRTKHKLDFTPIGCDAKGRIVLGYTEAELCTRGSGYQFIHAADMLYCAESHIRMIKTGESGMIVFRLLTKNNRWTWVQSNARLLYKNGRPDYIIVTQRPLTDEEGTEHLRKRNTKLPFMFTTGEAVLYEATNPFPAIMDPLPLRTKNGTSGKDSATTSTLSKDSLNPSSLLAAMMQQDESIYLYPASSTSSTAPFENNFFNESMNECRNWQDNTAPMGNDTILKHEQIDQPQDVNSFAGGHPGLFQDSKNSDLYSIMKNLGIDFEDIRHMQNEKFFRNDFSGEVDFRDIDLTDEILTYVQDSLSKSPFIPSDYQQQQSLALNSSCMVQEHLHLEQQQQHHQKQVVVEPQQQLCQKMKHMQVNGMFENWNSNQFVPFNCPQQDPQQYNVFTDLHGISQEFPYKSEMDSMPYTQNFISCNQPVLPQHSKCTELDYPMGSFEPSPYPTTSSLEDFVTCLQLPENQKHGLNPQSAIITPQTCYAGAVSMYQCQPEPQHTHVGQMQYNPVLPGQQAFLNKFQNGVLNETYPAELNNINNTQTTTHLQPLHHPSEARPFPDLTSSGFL
Chain of Vitamin D3 receptor (Homo sapiens) (P11473 whole entry, looked up): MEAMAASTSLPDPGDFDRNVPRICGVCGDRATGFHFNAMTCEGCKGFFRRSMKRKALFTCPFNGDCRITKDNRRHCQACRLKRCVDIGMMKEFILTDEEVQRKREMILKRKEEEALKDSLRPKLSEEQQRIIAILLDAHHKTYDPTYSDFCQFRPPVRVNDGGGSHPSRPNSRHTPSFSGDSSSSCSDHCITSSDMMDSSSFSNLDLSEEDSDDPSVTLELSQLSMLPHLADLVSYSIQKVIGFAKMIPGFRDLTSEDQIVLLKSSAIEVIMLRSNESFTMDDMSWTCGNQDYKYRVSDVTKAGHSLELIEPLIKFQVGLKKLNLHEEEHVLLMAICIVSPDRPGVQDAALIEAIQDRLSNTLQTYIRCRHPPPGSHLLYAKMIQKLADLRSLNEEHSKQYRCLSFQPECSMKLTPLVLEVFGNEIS

CN(C)CCN(Cc1ccc(Cl)cc1)c1ccccn1
not listed: [14] | [15] | [16] | [17] | [18] | [19] | [20]
inactive: all other assays above

O=C1OC(=O)C2C3C=CC(C3)C12 (stereo not drawn)
not listed: [10] | [11] | [17] | [18] | [19] | [20]
inactive: all other assays above

N=c1ccn2c(n1)O[C@H]1[C@H](O)[C@@H](CO)O[C@H]12
not listed: [8] | [9] | [10] | [11] | [13] | [18] | [19] | [20]
inactive: all other assays above

CCCCCC[C@@H](O)C/C=C\CCCCCCCC(=O)OC
not listed: [2] | [8] | [9] | [10] | [11] | [17] | [20]
inactive: all other assays above

CC1(c2ccccc2)OC(C(=O)O)=CC1=O (stereo not drawn)
not listed: [2] | [7] | [9] | [12] | [13] | [16] | [17]
inactive: all other assays above

COc1ccc(C)cc1[N+](=O)[O-]
not listed: [8] | [9] | [14] | [17] | [18] | [19] | [20]
inactive: all other assays above

CC(C)C[C@H]1C(=O)N2CCC[C@H]2[C@]2(O)O[C@](NC(=O)[C@@H]3C=C4c5cccc6[nH]c(Br)c(c56)C[C@H]4N(C)C3)(C(C)C)C(=O)N12
inactive: [1] | [2] | [4] | [5] | [6] | [7] | [16] | [12]
active: [19] 4.13 µM

COc1cc(C(=O)OCCCN2CCCN(CCCOC(=O)c3cc(OC)c(OC)c(OC)c3)CC2)cc(OC)c1OC
inactive: [2] | [4] | [5] | [6] | [7] | [14] | [9] | [16] | [12] | [13]
active: [1] 8.41 µM

C=C1C(=C/C=C2\CCC[C@]3(C)[C@@H]([C@H](C)/C=C/[C@@H](O)C4CC4)CC[C@@H]23)C[C@@H](O)C[C@@H]1O
active: [4] 26.6 µM | [10] 29.8 µM
inactive: [1] | [2] | [11]

CCCCCCCCCOS(=O)(=O)O
inactive: [1] | [2] | [3] | [5] | [6] | [7] | [14] | [15] | [16] | [12]
